# Columns and labels:
# Format in all cases: functional
# Plasmodium falciparum [1] = experiment: GSK_TCMDC: Inhibition of Plasmodium falciparum 3D7 in whole red blood cells, using parasite LDH activity as an index of growth. Test compounds present at 2uM
# Plasmodium falciparum [2] = experiment: GSK_TCMDC: Inhibition of Plasmodium falciparum Dd2 in whole red blood cells, using parasite LDH activity as an index of growth. Test compounds present at 2uM
# HepG2 = experiment: GSK_TCMDC: Percent inhibition of human HepG2 cell line. Test compounds present at 10uM.
smiles,measurement,setting,value
CCC(CC)(CCC#N)CN(C[C@@H](O)[C@H](Cc1ccccc1)NC(=O)OC(C)(C)C)S(=O)(=O)c1ccc(OC)cc1,Inhibition,Plasmodium falciparum [1],82%
same,Inhibition,Plasmodium falciparum [2],66%
same,Inhibition,HepG2,0%
N#Cc1ccc(-c2ccc(OCC(O)CN3CCCN(Cc4cccc(O)c4Cl)CC3)cc2)cc1 (configuration not stated),Inhibition,Plasmodium falciparum [1],98%
same,Inhibition,Plasmodium falciparum [2],66%
same,Inhibition,HepG2,3%
COCCn1c(-c2cccc(Cl)c2)nn(-c2ccc([N+](=O)[O-])cc2Cl)c1=S,Inhibition,Plasmodium falciparum [1],100%
same,Inhibition,Plasmodium falciparum [2],99%
same,Inhibition,HepG2,2%
CCCC(C)Nc1nc(C)cc(N[C@@H](CC(C)C)C(=O)NCc2cccc(F)c2)n1.O=C(O)C(F)(F)F (some centres not stated),Inhibition,Plasmodium falciparum [1],96%
same,Inhibition,Plasmodium falciparum [2],63%
same,Inhibition,HepG2,1%
Cc1cccc(NC(=O)c2ccc(C(=O)NC3CCN(CC4CCCCC4)CC3)cc2)c1.O=C(O)C(F)(F)F,Inhibition,Plasmodium falciparum [1],95%
same,Inhibition,Plasmodium falciparum [2],18%
same,Inhibition,HepG2,14%
COc1cc(C2Nc3ccc4ccccc4c3C3=C2C(=O)CC(C)(C)C3)ccc1Oc1ccc([N+](=O)[O-])cc1C#N (configuration not stated),Inhibition,Plasmodium falciparum [1],99%
same,Inhibition,Plasmodium falciparum [2],94%
same,Inhibition,HepG2,8%
Cc1cc(NC(=O)NCCN2CCC(NC(=O)c3ccc(Cl)cc3)CC2)c2ccccc2n1,Inhibition,Plasmodium falciparum [1],90%
same,Inhibition,Plasmodium falciparum [2],54%
same,Inhibition,HepG2,0%
COc1ccc(Cn2c(Nc3cccc(C(F)(F)F)c3)nc3ccc(C(=O)NCCN4CCCC4)cc32)cc1Cl,Inhibition,Plasmodium falciparum [1],100%
same,Inhibition,Plasmodium falciparum [2],6%
same,Inhibition,HepG2,14%
CCc1ccccc1N=C1c2c(cccc2[N+](=O)[O-])C(=O)C1C(C)=O (configuration not stated),Inhibition,Plasmodium falciparum [1],99%
same,Inhibition,Plasmodium falciparum [2],96%
same,Inhibition,HepG2,0%
CCOC(=O)c1[nH]c2ccc(F)cc2c1NC(=O)CN1CCN(c2cccc(C(F)(F)F)c2)CC1,Inhibition,Plasmodium falciparum [1],96%
same,Inhibition,Plasmodium falciparum [2],90%
same,Inhibition,HepG2,12%
COc1ccccc1Oc1c(N(C)S(=O)(=O)c2ccc(C(C)C)cc2)nc(C(F)(F)F)nc1N(C)S(=O)(=O)c1ccc(C(C)C)cc1,Inhibition,Plasmodium falciparum [1],94%
same,Inhibition,Plasmodium falciparum [2],98%
same,Inhibition,HepG2,4%
CCCNCc1ccc(-c2ccc(CNC3Cc4ccccc4C3)cc2)nc1.O=C(O)C(F)(F)F,Inhibition,Plasmodium falciparum [1],97%
same,Inhibition,Plasmodium falciparum [2],32%
same,Inhibition,HepG2,23%
CCN(CCCN1CCCCC1)c1cc(C)nc(Nc2ccc(OC)cc2)n1.O=C(O)C(F)(F)F,Inhibition,Plasmodium falciparum [1],100%
same,Inhibition,Plasmodium falciparum [2],24%
same,Inhibition,HepG2,23%
O=C(CN1CCC2(CCC1=O)CC(=O)c1ccccc1O2)NCCN1CCOCC1 (configuration not stated),Inhibition,Plasmodium falciparum [1],100%
same,Inhibition,Plasmodium falciparum [2],0%
same,Inhibition,HepG2,6%
COc1ccc2nccc(N/N=C/c3cccc([N+](=O)[O-])c3)c2c1,Inhibition,Plasmodium falciparum [1],100%
same,Inhibition,Plasmodium falciparum [2],98%
same,Inhibition,HepG2,4%
Cc1cc(N[C@@H](C)C(=O)Nc2ccccc2)nc(NCCc2ccc(F)cc2)n1.O=C(O)C(F)(F)F,Inhibition,Plasmodium falciparum [1],100%
same,Inhibition,Plasmodium falciparum [2],43%
same,Inhibition,HepG2,33%
CS(=O)(=O)CCOCc1ccc(-c2ccc3ncnc(Nc4ccc(OCc5cccc(F)c5)c(Cl)c4)c3c2)o1,Inhibition,Plasmodium falciparum [1],96%
same,Inhibition,Plasmodium falciparum [2],43%
same,Inhibition,HepG2,1%
COc1cccc(NC(=O)Nc2c(-c3cccc(C(F)(F)F)c3)c(C(F)(F)F)nn2C)c1,Inhibition,Plasmodium falciparum [1],93%
same,Inhibition,Plasmodium falciparum [2],30%
same,Inhibition,HepG2,2%
N#Cc1ccc(CNCCCCCCCNCc2ccc(-c3ccccc3)cc2)cc1,Inhibition,Plasmodium falciparum [1],87%
same,Inhibition,Plasmodium falciparum [2],10%
same,Inhibition,HepG2,19%
CN(c1ccc(NC(=O)Nc2cccc(Cl)c2)cc1)c1ccnc(N)n1.Cl,Inhibition,Plasmodium falciparum [1],100%
same,Inhibition,Plasmodium falciparum [2],40%
same,Inhibition,HepG2,75%
Cc1ccc(NC(=O)C(C)Sc2nnc(-c3ccccc3Br)[nH]2)cc1 (configuration not stated),Inhibition,Plasmodium falciparum [1],89%
same,Inhibition,Plasmodium falciparum [2],90%
same,Inhibition,HepG2,2%
COc1ccc(-c2cc3ncnc(N4CCN(CCN5CCCC5)CC4)c3s2)cc1,Inhibition,Plasmodium falciparum [1],98%
same,Inhibition,Plasmodium falciparum [2],90%
same,Inhibition,HepG2,22%
COc1ccc2nc3cc(Cl)ccc3c(Nc3ccc(O)c(CNC(C)C)c3)c2c1,Inhibition,Plasmodium falciparum [1],100%
same,Inhibition,Plasmodium falciparum [2],100%
same,Inhibition,HepG2,5%
CCOC(=O)C1=C(C)N=c2sc(=Cc3cc(Cl)ccc3O)c(=O)n2C1c1ccc(OC)cc1 (configuration not stated),Inhibition,Plasmodium falciparum [1],99%
same,Inhibition,Plasmodium falciparum [2],65%
same,Inhibition,HepG2,0%
O=C(CSc1nc(-c2ccccc2Cl)ns1)Nc1ccc2c(c1)OCO2,Inhibition,Plasmodium falciparum [1],93%
same,Inhibition,Plasmodium falciparum [2],77%
same,Inhibition,HepG2,0%
CC(C)(C)N1CCC(N(Cc2ccc(-c3ccc(C(F)(F)F)cc3)cc2)C(=O)Cn2c(CCc3cccc(F)c3F)cc(=O)c3cccnc32)CC1.O=C(O)C(O)C(O)C(=O)O,Inhibition,Plasmodium falciparum [1],100%
same,Inhibition,Plasmodium falciparum [2],63%
same,Inhibition,HepG2,100%
COc1cc(Cc2cnc(N)nc2N)cc(OCCCCc2nnn[nH]2)c1OC,Inhibition,Plasmodium falciparum [1],97%
same,Inhibition,Plasmodium falciparum [2],0%
same,Inhibition,HepG2,7%
O=C(Nc1ccc(F)c(F)c1)c1ccc(CN2CCCN(Cc3cccc(F)c3)CC2)cc1.O=C(O)C(F)(F)F,Inhibition,Plasmodium falciparum [1],83%
same,Inhibition,Plasmodium falciparum [2],12%
same,Inhibition,HepG2,51%
O=C(NCc1cccc(F)c1)c1ccc(O)c(-c2cc(Cl)cc(Cl)c2)c1,Inhibition,Plasmodium falciparum [1],99%
same,Inhibition,Plasmodium falciparum [2],99%
same,Inhibition,HepG2,0%
COc1ccc(-c2cccc(NC(=O)c3cccc(Cl)c3)c2)cc1CN1CCCC1.O=C(O)C(F)(F)F,Inhibition,Plasmodium falciparum [1],99%
same,Inhibition,Plasmodium falciparum [2],66%
same,Inhibition,HepG2,45%
CN1CCN(c2cc(NC(=O)c3ccc(-c4ccc(Cl)cc4)cc3)ccc2Cl)CC1,Inhibition,Plasmodium falciparum [1],99%
same,Inhibition,Plasmodium falciparum [2],33%
same,Inhibition,HepG2,30%
CN(C)C(CNC(=O)c1cc(-c2ccncc2)c(-c2ccc(NC(=O)Nc3ccccc3)cc2)o1)c1ccccc1.O=C(O)C(F)(F)F (configuration not stated),Inhibition,Plasmodium falciparum [1],100%
same,Inhibition,Plasmodium falciparum [2],96%
same,Inhibition,HepG2,19%
CCOC(=O)c1nc(-c2ccccc2)[nH]c1NC(=S)NC1CCCCC1,Inhibition,Plasmodium falciparum [1],96%
same,Inhibition,Plasmodium falciparum [2],1%
same,Inhibition,HepG2,6%
CCCc1cc(Cc2cnc(N)nc2N)cc(CCC)c1OCCCC(=O)OCC,Inhibition,Plasmodium falciparum [1],94%
same,Inhibition,Plasmodium falciparum [2],0%
same,Inhibition,HepG2,0%
Cc1cc(CNCCCCCCCNCc2cccc([N+](=O)[O-])c2)ccc1O,Inhibition,Plasmodium falciparum [1],100%
same,Inhibition,Plasmodium falciparum [2],0%
same,Inhibition,HepG2,6%
OC(CNc1ccnc(Nc2cccc(CCN3CCOCC3)c2)n1)c1ccccc1 (configuration not stated),Inhibition,Plasmodium falciparum [1],100%
same,Inhibition,Plasmodium falciparum [2],14%
same,Inhibition,HepG2,34%
CCOc1ccccc1C(=O)N1CCc2cc3nccc(N4CCN5CCC[C@H]5C4)c3cc21,Inhibition,Plasmodium falciparum [1],100%
same,Inhibition,Plasmodium falciparum [2],58%
same,Inhibition,HepG2,4%
O=C(NCc1ccc(Cl)c(Cl)c1)c1ccc(-c2nc3ccc(F)cc3[nH]2)cc1,Inhibition,Plasmodium falciparum [1],93%
same,Inhibition,Plasmodium falciparum [2],9%
same,Inhibition,HepG2,0%
CCOc1ccccc1NC(=O)Nc1ccc2c(c1)CCN(C1CCC1)CC2.Cl,Inhibition,Plasmodium falciparum [1],88%
same,Inhibition,Plasmodium falciparum [2],2%
same,Inhibition,HepG2,15%
CC(C)c1cc2c(ccc3nc(N)nc(N)c32)o1,Inhibition,Plasmodium falciparum [1],99%
same,Inhibition,Plasmodium falciparum [2],37%
same,Inhibition,HepG2,66%
COc1ccc(NC(=O)C2c3ccccc3C(=O)N(CC(C)C)C2c2cccs2)cc1OC (configuration not stated),Inhibition,Plasmodium falciparum [1],100%
same,Inhibition,Plasmodium falciparum [2],98%
same,Inhibition,HepG2,6%
COc1cc(C(=O)Nc2nc3ccccc3[nH]2)ccc1OCC(=O)Nc1cccc(C(F)(F)F)c1,Inhibition,Plasmodium falciparum [1],100%
same,Inhibition,Plasmodium falciparum [2],33%
same,Inhibition,HepG2,33%
CC(O)C1CCCCN1C(=O)c1ccc(-c2ccc(-c3nc4ccccc4[nH]3)s2)cc1 (configuration not stated),Inhibition,Plasmodium falciparum [1],100%
same,Inhibition,Plasmodium falciparum [2],98%
same,Inhibition,HepG2,33%
COc1ccc(CC(=O)NC(CCCN2CCC3(CC2)OCc2ccccc23)c2ccc(Cl)c(Cl)c2)cc1 (configuration not stated),Inhibition,Plasmodium falciparum [1],83%
same,Inhibition,Plasmodium falciparum [2],53%
same,Inhibition,HepG2,40%
Br.CC1(C)NC(N)=NC(=N)N1OCCCc1c(Cl)cccc1Cl,Inhibition,Plasmodium falciparum [1],95%
same,Inhibition,Plasmodium falciparum [2],97%
same,Inhibition,HepG2,71%
Cl.Oc1cc(-c2nc(-c3ccccc3)[nH]c2-c2ccncc2)ccc1Cl,Inhibition,Plasmodium falciparum [1],96%
same,Inhibition,Plasmodium falciparum [2],91%
same,Inhibition,HepG2,64%
COc1ccc2nccc([C@@H](O)CN3CCC(c4cc(-c5ccc(Cl)cc5)[nH]n4)CC3)c2n1,Inhibition,Plasmodium falciparum [1],97%
same,Inhibition,Plasmodium falciparum [2],56%
same,Inhibition,HepG2,43%
COc1ccc(C(=O)Cn2nc(-c3ccc(Cl)cc3)ccc2=O)c(OC)c1,Inhibition,Plasmodium falciparum [1],93%
same,Inhibition,Plasmodium falciparum [2],70%
same,Inhibition,HepG2,0%
COc1ccc2[nH]c(C)cc(=NN=Cc3cc(OC)c(OC)cc3OC)c2c1,Inhibition,Plasmodium falciparum [1],100%
same,Inhibition,Plasmodium falciparum [2],56%
same,Inhibition,HepG2,1%

# Reference: ChEMBL document CHEMBL1157539, “Thousands of chemical starting points for antimalarial lead identification” (Nature, 2010)
